Data on 15 compounds can be found in ChEMBL document CHEMBL4513146, “CO-ADD screening of Karazin Kharkiv National University (Ukraine) compounds”.

Entries with a potency or affinity are not part of this list.

The experiment deals with Staphylococcus aureus. To be noted: Concentration 32 ug.mL-1;; ASSAY_TEST Inhibition of Bacterial Growth; detection method Absorption (OD600); MEDIA CAMHB; plate type 384well; NBS; CORNING #3640; time 18 hr.
Take `CCOc1ccc(-n2ccn3c(SC(CC)C(=O)Nc4cc(F)ccc4F)nnc3c2=O)cc1` (stereo not given): the Inhibition is recorded as 7.7%.

As to `Cc1nnc2ccc(S(=O)(=O)N(Cc3ccccc3Cl)c3cccc(F)c3)cn12`, the Inhibition is -1.06%.

As to `CCCc1nnc2c(=O)n(CC(=O)Nc3cccc(C(C)=O)c3)c3ccccc3n12`, the Inhibition was 2.4%. For `Cc1c(Cl)cccc1-n1ccn2c(=O)n(Cc3cccc(F)c3)nc2c1=O`, the Inhibition was 9.54%. `Cc1ccc(F)cc1NC(=O)CSc1nc2ccccc2n2c(C(C)C)nnc12`: the Inhibition is 9.29%. Under `CC(C)(C)Sc1ccc2nn(CC(=O)Nc3ccccc3C(F)(F)F)c(=O)n2n1` stands 6.28%; under `COc1ccc(N2CCN(C(=O)Cn3nc4c(Oc5ccc(C)cc5)nccn4c3=O)CC2)cc1`, 4.51%; under `CCc1ccccc1NC(=O)Cn1nc2c(SCc3ccc(Cl)cc3)nccn2c1=O`, 9.03%. Regarding `COc1cccc(CNC(=O)CSc2nnc3c4cc(-c5cc(C)ccc5C)nn4ccn23)c1OC`, the Inhibition is on record as 5.75%. Take `CCCCc1ccc(NC(=O)Cn2nc3ccc(-c4ccc(C)c(C)c4)nn3c2=O)cc1`: the Inhibition turned out to be 7.91%.

With `C=Cc1ccc(CN(c2ccc(CC)cc2)S(=O)(=O)c2cccn3c(C)nnc23)cc1`, the Inhibition stood at 9.91%.

With `O=c1c2sccc2n2c(=O)n(Cc3ccc(Cl)cc3)nc2n1Cc1cccs1`, the Inhibition was -8.27%. On to `CC(C)c1nnc2c(=O)n(CC(=O)Nc3cccc(C#N)c3)c3ccccc3n12`, for which the Inhibition turned out to be 14.89%. With `CC(C)c1nnc2c(=O)n(CC(=O)Nc3ccc(F)cc3)c3ccccc3n12`, the Inhibition was determined as 20.52%. The result for `COc1cccc(-n2ccn3c(SCc4ccc(C)cc4)nnc3c2=O)c1` reads 8.11%.
